The values that follow come from PubChem BioAssay (Tox21).

The structures appear in SMILES notation. Inconclusive results are not listed. A call without a number means that no potency is given here. The source made the active and inactive calls. The call rests on the fitted dose curve.
Potency means the concentration at half of the fitted maximal effect.

Muscarinic acetylcholine receptor M1 (Homo sapiens), sequence (P11229 whole entry, looked up): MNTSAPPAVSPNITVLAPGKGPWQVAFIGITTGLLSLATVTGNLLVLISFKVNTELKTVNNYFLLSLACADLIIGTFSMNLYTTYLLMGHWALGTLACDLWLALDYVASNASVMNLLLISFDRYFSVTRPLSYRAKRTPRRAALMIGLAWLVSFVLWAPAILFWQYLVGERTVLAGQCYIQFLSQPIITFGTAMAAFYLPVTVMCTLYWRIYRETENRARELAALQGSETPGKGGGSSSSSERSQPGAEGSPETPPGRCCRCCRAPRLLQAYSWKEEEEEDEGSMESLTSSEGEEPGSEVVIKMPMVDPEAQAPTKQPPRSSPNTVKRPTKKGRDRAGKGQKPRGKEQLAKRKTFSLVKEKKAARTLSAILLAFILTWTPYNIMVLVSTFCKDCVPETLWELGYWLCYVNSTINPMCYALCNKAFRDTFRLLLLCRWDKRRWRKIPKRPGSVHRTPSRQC

For the assay, the target named is Muscarinic acetylcholine receptor M1 (Homo sapiens) (UniProt P11229). In words: Cholinergic receptor muscarinic 1 (CHRM1) small molecule antagonists, cell-based qHTS assay (AID 1963588). Further: nearly all actives have a fitted effect of over 40% in size. As to conditions: CHRM1-CHO antagonist mode, calcium flux fluorescence; series mostly up to 61.5 µM. The source says:
National Center for Advancing Translational Sciences [NCATS]
Division of Preclinical Innovation [DPI]
U.S. Environmental Protection Agency [EPA]
National Institutes of Environmental Health Sciences [NIEHS]
National Toxicology Program [NTP]
U.S. Food and Drug Administration [FDA]
The CHRM1 is a muscarinic receptor. This receptor plays a crucial role in learning and memory processes and has long been identified as a promising therapeutic target for the improvement of cognitive decline in Alzheimer's disease (AD). The CHRM1-CHO cell line stably expressing human muscarinic acetylcholine receptor M1 (CHRM1) can be used for screening agonists and antagonists of interactions between CHRM1 and its ligands. The CHRM1-CHO Calcium Flux Assay is a homogeneous fluorescence-based assay for detecting the intracellular calcium level using FDSS kinetic plate reader system.
Tox21 Assay Protocol Summary:
CHRM1-CHO cells were dispensed at 1000 cells/3uL/well in 1536-well black-clear bottom plates using a Multidrop Dispenser. After the assay plates were incubated at a 37 C/5% CO2 incubator for 18 h, 3 uL of Dye Loading Buffer was transferred to the assay plate by a Flying Reagent Dispenser. The assay plates were incubated at 37 C for 1h. For antagonist mode, 23 nL of compounds dissolved in DMSO, positive controls or DMSO only was transferred to the assay plate by a pin tool. After 5 min incubation at room temperature, 1.5 uL of acetylcholine at 50nM was added to each well. The fluorescence intensity in the plates was measured using FDSS 7000EX kinetic plate reader for 3 min at 1 sec intervals. Each test compound was measured at 15 concentrations in three independent runs.
(In qHTS, concentration-response curves come from the screen itself.)
`c1cc[c]([Hg][c]2ccccc2)cc1`: the Potency result is “inactive”.

With `CN1C(=S)CN=C(c2ccccc2)c2cc(Cl)ccc21`, the Potency entry is “inactive”.

With `ClSC(Cl)(Cl)Cl`, the Potency result is “inactive”.

For the compound `NNCc1ccccc1`, the Potency result is “inactive”.

Take `CCCCCOC(=O)c1ccccc1C(=O)OCCCCC`: the Potency result was “inactive”.

In the case of `O=[N+]([O-])c1ccc2ccc3cccc4ccc1c2c34`, the Potency result is “inactive”.

As for `C[N+](C)(C)CC1CO1` (stereo not given), the Potency result is “inactive”.

Consider `O=C=Nc1ccc(Cl)cc1`, for which the Potency result is “inactive”.

Consider `ClC(Cl)C(Cl)Cl`, for which the Potency result was “inactive”.

`Cc1nc(N)nc(N)n1`: the Potency entry was “inactive”.

For the compound `Clc1ccc(CCC(Cn2ccnc2)Sc2c(Cl)cccc2Cl)cc1` (stereo not given), the Potency result was “inactive”.

Regarding `O=C(O)COc1ccc(Cl)cc1`, the Potency result is “inactive”.

Take `CS/C(C)=N/OC(=O)N(C)SN(C)C(=O)O/N=C(\C)SC`: the Potency result was “inactive”.

Regarding `ClP(Cl)(Cl)(Cl)Cl`, the Potency entry is “inactive”.

For `CC(C)C(Nc1ccc(C(F)(F)F)cc1Cl)C(=O)OC(C#N)c1cccc(Oc2ccccc2)c1` (stereo not given), the Potency result is “inactive”.

`O=C1OC(CCN2CCCCC2)OC1(c1ccccc1)c1ccccc1` (stereo not given): the Potency is 2.31 µM (active).

In the case of `Clc1ccc(-c2ccc(Cl)c(Cl)c2Cl)c(Cl)c1Cl`, the Potency result was “inactive”.

On to `CC(C)=CC1C(C(=O)OCc2coc(Cc3ccccc3)c2)C1(C)C` (stereo not given), for which the Potency entry was “inactive”.

As to `O=c1c(C2CC(c3ccc(-c4ccc(Br)cc4)cc3)Cc3ccccc32)c(O)sc2ccccc12` (stereo not given), the Potency entry is “inactive”.

Regarding `Nc1cc(Cl)ccc1O`, the Potency result is “inactive”.

With `C=C1C[C@@H]2[C@H](CC[C@]3(C)C(=O)CC[C@@H]23)[C@@]2(C)C=CC(=O)C=C12`, the Potency entry is “inactive”.

`CC[C@H]1C[C@@H]2C[C@H]3c4[nH]c5ccc(OC)cc5c4CCN(C2)[C@@H]13`: the Potency result is “inactive”.

For the compound `COc1nn(C(=O)NS(=O)(=O)c2ccccc2OC(F)(F)F)c(=O)n1C`, the Potency result is “inactive”.

Take `O=[N+]([O-])c1ccc(CCl)cc1`: the Potency entry was “inactive”.

For the compound `CNC(=O)Oc1ccc(N(C)C)c(C)c1`, the Potency result was “inactive”.

Consider `OC(c1ccc(F)cc1)(c1cncnc1)c1ccccc1Cl` (stereo not given), for which the Potency result was “inactive”.

Take `Cc1cccc(OP(=O)(Oc2cccc(C)c2)Oc2cccc(C)c2)c1`: the Potency entry is “inactive”.

As for `O=C(NC(O)C(Cl)(Cl)Cl)NC(O)C(Cl)(Cl)Cl` (stereo not given), the Potency entry is “inactive”.

Consider `CCOP(=S)(OCC)Oc1cc(-c2ccccc2)on1`, for which the Potency entry is “inactive”.

Consider `Oc1c(Cl)cc(Cl)cc1Cl`, for which the Potency result is “inactive”.

For the compound `O=[N+]([O-])O.O=[N+]([O-])O.[Cd]`, the Potency result was “inactive”.

`O=C(CBr)Nc1ccc(Cl)cc1C(=O)c1ccccc1F`: the Potency result is “inactive”.

On to `CC#C[C@]1(O)CC[C@H]2[C@@H]3C[C@H](C)C4=CC(=O)CC[C@]4(C)[C@H]3CC[C@@]21C`, for which the Potency entry was “inactive”.

Regarding `CC(C)N(CCC(C(N)=O)(c1ccccc1)c1ccccn1)C(C)C` (stereo not given), the Potency is 2.05 µM (active).

On to `ClC1=C(Cl)[C@]2(Cl)[C@H]3[C@H]([C@H]4C=C[C@H]3C4)[C@@]1(Cl)C2(Cl)Cl`, for which the Potency result is “inactive”.

In the case of `C=CC(=O)OCC(C)O` (stereo not given), the Potency entry was “inactive”.

On to `Cc1cc(Cl)ccc1O[C@H](C)C(=O)O`, for which the Potency result was “inactive”.

Consider `C#C[C@]1(O)C=C[C@H]2[C@@H]3CCC4=CC(=O)CC[C@@H]4[C@H]3CC[C@@]21CC`, for which the Potency result was “inactive”.

On to `ClC1=C(Cl)[C@]2(Cl)[C@@H]3[C@@H](Cl)[C@H]4O[C@H]4[C@@H]3C1(Cl)C2(Cl)Cl`, for which the Potency entry is “inactive”.

As to `O=CC=O`, the Potency result was “inactive”.
